# From PubChem BioAssay (NCATS)
# Inconclusive results are not listed. Entries that show only a call come without a potency. A number with no mark means an inactive call. Activity calls are given as the source filed them. The call rests on the fitted dose curve; in most records, active means well fitted curve in the direction sought with a large enough effect; inconclusive means small, poorly fitted or top-dose-only effect, or another doubt; inactive means no such curve, though single readings can be large; an effect the other way counts as inactive or inconclusive.
# How the values were obtained:
# [1] = molecular target: Cellular tumor antigen p53 (Homo sapiens) (UniProt P04637); test: Primary qHTS for small molecule compounds that upregulate eGFP-tagged delta133p53alpha (in N-terminal) cells. (AID 2060322); conditions: NCI-H358 eGFP-delta133p53alpha fluorescence, 24 h; activation: active compounds read high; further: nearly all actives have a fitted effect of over 75% in size; further: potency means the concentration at half of the fitted maximal effect; on activation: series mostly up to about 56 µM
# Method in brief: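 NCI-H358 cells pre-induced 24 h with 10 ng/ml doxycycline to express N-terminal eGFP-delta133p53alpha, then dosed 24 h at 37C without doxycycline; fixed, Hoechst-stained, GFP intensity by laser scanning cytometry, normalized to DMSO (0%) and 57.5 uM 5-azacytidine (100%).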
# [2] = molecular target: Aldehyde dehydrogenase, mitochondrial (Homo sapiens) (UniProt P05091); test: qHTS for Inhibitors of the Aldehyde Dehydrogenase Family (ALDH2) Primary screen (AID 2061308); further: nearly all actives have a fitted effect of over 55% in size
# [3] = molecular target: Retinaldehyde dehydrogenase 3 (Homo sapiens) (UniProt P47895); test: qHTS for Inhibitors of the Aldehyde Dehydrogenase Family (ALDH1A3) Primary screen (AID 2061315)
# Sequence of Cellular tumor antigen p53 (Homo sapiens) (P04637 whole entry, looked up): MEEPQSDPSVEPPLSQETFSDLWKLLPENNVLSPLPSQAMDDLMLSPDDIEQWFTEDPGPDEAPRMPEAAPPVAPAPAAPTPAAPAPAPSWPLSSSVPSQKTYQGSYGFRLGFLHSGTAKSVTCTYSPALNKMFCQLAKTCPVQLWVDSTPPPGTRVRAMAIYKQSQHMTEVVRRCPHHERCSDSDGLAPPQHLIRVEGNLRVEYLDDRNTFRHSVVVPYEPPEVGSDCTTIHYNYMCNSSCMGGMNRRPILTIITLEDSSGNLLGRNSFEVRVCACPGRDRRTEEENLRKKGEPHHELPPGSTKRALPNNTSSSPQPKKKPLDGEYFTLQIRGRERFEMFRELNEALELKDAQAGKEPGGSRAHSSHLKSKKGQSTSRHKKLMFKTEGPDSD
Compound,activation [1] [%],Potency [2],Potency [3],Potency [1]
O=C(NCC(O)CO)c1ccncc1Nc1ccc(I)cc1F (centres undefined),19.6,inactive,inactive,
CC(=O)O[C@@H]1[C@H]2[C@@H](OC(=O)c3ccccc3)[C@@H](C)C[C@]2(O)[C@H](OC(C)=O)[C@@]2(C)[C@@H]3CC(C)(C)C(=O)[C@]3(OC(C)=O)C[C@@]12C,-15.2,inactive,inactive,
CC(C)=CCC/C(C)=C/CO[C@@H]1O[C@H](CO)[C@@H](O)[C@H](O)[C@H]1O,-4.46,inactive,inactive,
CC(C)=CCC[C@](C)(O[C@@H]1O[C@H](CO)[C@@H](O)[C@H](O)[C@H]1O)[C@H]1CC[C@]2(C)[C@@H]1[C@H](O)CC1[C@@]3(C)CC[C@H](O)C(C)(C)C3[C@@H](O[C@@H]3O[C@H](CO)[C@@H](O)[C@H](O)[C@H]3O[C@@H]3O[C@@H](C)[C@H](O)[C@@H](O)[C@H]3O)C[C@]12C (some centres undefined),-21.4,inactive,inactive,
O=C(OC1C=C(CO)C2C(OC3OC(CO)C(O)C(O)C3O)OC=CC12)c1ccc(O)cc1 (centres undefined),-16,inactive,inactive,
C=C1C(=O)O[C@@H]2C3=C(C)CCC[C@]3(C)CC[C@@]12O,,inactive,inactive,16.9 µM (active)
C[C@@H]1C[C@@H](O)[C@@]23CO[C@]2(CO)C[C@@H](O)CC3[C@@]12CC(c1ccoc1)OC2=O (some centres undefined),-7.14,inactive,inactive,
C=C(C)C1Cc2cc(C(=O)OC3OC(CO)C(O)C(O)C3O)ccc2O1 (centres undefined),9.92,inactive,inactive,
